TGFb SMAD3 inh = inhibitors of TGF-b signaling; HepG2 CAGA-GFP TGF-b/SMAD3 reporter, GFP fluorescence, 18 h; TGF-beta stimulated, 500 pg/mL final; Potency, µM (highest dose often 46.1 µM), without a hit: top-dose activity, negative = inhibition, usual class: inhibitors; 1.2% of 410,000 active; also: potency is read from the fitted curve at half-maximal effect; % is scaled to controls: 0 for no effect and ±100 for the full control effect; nearly all actives have a fitted effect of over 65% in size
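HEPG2 CAGA-GFP, 1000 cells/well; 2 h settle, 37 C; cpd via pin tool; TGF-b 500 pg/mL final; 18 h, 37 C; GFP imaging ex488/em500-530; %Activity normalised to -TGF-b and +DMSO controls; CRC fit, curve class.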
HepG2 tox = counter-screen for TGF-b inhibitors: cytotoxicity in HepG2 cells. AID 588856. 0.76% of 410,000 active. HepG2 CAGA-GFP viability, ATP luminescence, 18 h. Potency, µM (doses to about 46.1 µM), for the others: top-dose activity change, negative = cytotoxicity, most hits filed as cytotoxic; also: potency is read from the fitted curve at half-maximal effect
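CellTiter-Glo luminescence gave cytotoxicity after 18 hours at 37 degrees C. The cells were HepG2 CAGA-GFP in 1% FBS DMEM, stimulated with 500 pg/mL TGF-beta after compound addition. %Activity was normalised to no-cell wells (complete cell-killing) and DMSO (no toxicity), and curves were fitted and classified.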
IL-1B inflam inh = inflammasome signaling inhibition, IL-1 beta readout; THP-1 LPS/ATP IL-1B secretion, AlphaLISA, 16 h; active compounds read low; activity change, % at 57.5 µM; 4.7% of 360,000 active; in the data active = activity change below about -50%; inconclusive = mostly about -30% to -49%; also: % is scaled to controls: 0 for no effect and ±100 for the full control effect
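Secreted IL-1B measured by AlphaLISA bead assay after 16 h compound exposure of THP-1 cells; compounds (final up to 57.5 uM) added 1 h before LPS (250 ng/mL) and ATP (1.25 mM) stimulation; lower signal means less secretion.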
TDP1 cell noCPT = qHTS for Inhibitors of human tyrosyl-DNA phosphodiesterase 1 (TDP1): qHTS in cells in absence of CPT | DT40 Tdp1-/- hTDP1 cells, no CPT, ATP luminescence, 48 h | Potency, µM (series often up to 46.2 µM), for inactives: at the highest dose activity change, negative = growth inhibition, most hits filed as inhibitors | 15% of 420,000 active; also: potency is read from the fitted curve at half-maximal effect; % is scaled to controls: 0 for no effect and ±100 for the full control effect; nearly all actives have a fitted effect of over 55% in size
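Stably hTDP1-transfected Tdp1-null chicken DT40 cells were treated with library compounds minus camptothecin and grown for at least 48 hr at 37 °C, after which cellular ATP was quantified by luminescence.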
TDP1 cell CPT = growth inhibition of DT40 Tdp1-/-;hTDP1 cells with camptothecin (screen for TDP1 inhibitors). 12% of 420,000 active. Potency, µM (highest dose often 46.2 µM), for inactives: at the top dose activity change, negative = growth inhibition, actives largely listed as inhibitors. AID 686979. chicken DT40 Tdp1-/-;hTDP1 cells + 20 nM CPT, ATP luminescence, 48 h; also: potency is read from the fitted curve at half-maximal effect; % is scaled to controls: 0 for no effect and ±100 for the full control effect; nearly all actives have a fitted effect of over 55% in size
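Chicken DT40 Tdp1-/- cells complemented with human TDP1, 400 cells/well, exposed to compounds plus 20 nM camptothecin for at least 48 h at 37 C; viability read as ATP content by CellTiter-Glo luminescence.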
TDP1 block = inhibitors of human tyrosyl-DNA phosphodiesterase TDP1; recombinant TDP1, AlphaScreen DNA substrate cleavage; Potency, µM (series often up to 130 µM), without a hit: top-dose activity change, negative = inhibition, most hits filed as inhibitors; 0.28% of 350,000 active; also: potency is read from the fitted curve at half-maximal effect; % is scaled to controls: 0 for no effect and ±100 for the full control effect; nearly all actives have a fitted effect of over 40% in size
Target sequence (Q9NUW8 whole entry, looked up): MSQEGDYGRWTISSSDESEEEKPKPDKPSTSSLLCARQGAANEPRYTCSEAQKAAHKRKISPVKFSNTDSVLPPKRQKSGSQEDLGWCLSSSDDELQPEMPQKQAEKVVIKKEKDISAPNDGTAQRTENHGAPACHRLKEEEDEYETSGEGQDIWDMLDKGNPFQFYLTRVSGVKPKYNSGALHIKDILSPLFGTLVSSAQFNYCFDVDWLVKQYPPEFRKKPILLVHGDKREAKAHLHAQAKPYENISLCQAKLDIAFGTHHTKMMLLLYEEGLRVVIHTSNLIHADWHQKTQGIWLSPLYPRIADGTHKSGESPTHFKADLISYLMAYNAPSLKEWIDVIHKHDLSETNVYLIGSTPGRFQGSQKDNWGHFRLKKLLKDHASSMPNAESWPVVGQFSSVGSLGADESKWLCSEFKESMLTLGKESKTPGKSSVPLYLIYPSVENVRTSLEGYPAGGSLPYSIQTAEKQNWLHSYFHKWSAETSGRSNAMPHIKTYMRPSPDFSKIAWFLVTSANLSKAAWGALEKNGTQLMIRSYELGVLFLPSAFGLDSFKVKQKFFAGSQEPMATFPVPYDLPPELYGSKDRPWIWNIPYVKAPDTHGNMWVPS
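Compounds were preincubated with Tdp1 (1 nM final) for 15 min at room temperature before substrate (15 nM final) started a 5 min reaction; beads (10 ug/ml final) were then added for 10 min before AlphaScreen detection.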
Numbers without * were called inactive; ? = inconclusive; / = not tested or not shown; [ ] = remark or other dose. Most compounds without a hit are left out; they make up all but 18% or so of the library. Unless noted, calls follow the shape of the dose curve; as a rule, active = well fitted curve in the direction sought with a large enough effect; inconclusive = small, poorly fitted or top-dose-only effect, or another doubt; inactive = no such curve, though single readings can be large; an effect the other way counts as inactive or inconclusive.

SMILES	TGFb SMAD3 inh	HepG2 tox	IL-1B inflam inh	TDP1 cell noCPT	TDP1 cell CPT	TDP1 block
CC(C)n1cnnc1SCC(=O)Nc1cccnc1Cl	17%	2%	21	-5%	8%	1%
COc1ccc(CCNC(=O)C2CCN(S(=O)(=O)c3cccc4cccnc34)CC2)cc1OC	9%	-3%	28	?	16µM*	-12%
COc1ccc(/C=C2\SC(=Nc3ccccc3)NC2=O)cc1	/	/	/	/	/	0%
CCOC(=O)c1cnc2ccc(OCC)cc2c1N1CCN(C)CC1	9%	-9%	?	?	?	5%
COC(=O)[C@@]12C[C@@H](CC(=O)NCCc3ccccc3OC)C(=O)N(Cc3ccco3)C1=CCC(C)(C)C2	/	/	-13	?	?	/
COc1ccc(NC(=O)CN(C)CC(=O)Nc2sc3c(c2C(N)=O)CCC3)cc1	-27%	-7%	6	?	21µM*	1%
COc1ccc(NC(=O)CSc2nc3sc(C)cc3c(=O)n2C)c(OC)c1	-1%	-21%	37	18µM*	?	/
CN1CCN(C(CNC(=O)C(=O)Nc2ccc(F)cc2F)c2ccc3c(c2)OCO3)CC1 (stereo not drawn)	1%	-4%	/	-24%	-11%	9%
CC(=O)Nc1cccc(Oc2nc(NCC3CC3)nc3ccsc23)c1	-15%	-11%	0	21µM*	16µM*	/
Cc1ccc(C)c(Nc2nn3c(=O)c4ccc(C(=O)NCc5ccccc5)cc4nc3s2)c1	-7%	-11%	/	7.3µM*	5.2µM*	6%
CC(C)CC(=O)NC(Nc1ccc([N+](=O)[O-])cc1)C(Cl)(Cl)Cl (stereo not drawn)	16µM*	-48%	7	23µM*	18µM*	3%
Cc1ccc(NC(=O)CSc2nc3nc(C)c(Cc4ccccc4)c(C)n3n2)cc1	0%	0%	/	?	?	5%
CCCSc1nnc(Cn2c(=O)sc3ccccc32)n1-c1ccccc1	-30%	-28%	15	18µM*	?	6%
CC(O)(c1cccnc1)c1nc(-c2ccc3c(c2)OCO3)cs1 (stereo not drawn)	1%	-9%	22	?	16µM*	/
CCOC(=O)C1=CC[C@@H](c2ccccc2)N(S(=O)(=O)c2ccc(C)cc2)[C@H]1C	?	22µM*	53	23µM*	?	/
O=C(NS(=O)(=O)N1CCOCC1)C1=C(N2CCCC2)COC1=O	-3%	-2%	7	-8%	4%	2%
O=C(/C=C/c1ccccc1)CC(O)(c1ccccc1)C(F)(F)F (stereo not drawn)	11µM*	-79%	-99*	11µM*	16µM*	5%
C=C(C)C1CC=C(C)/C(=N/NC(=O)c2ccc(NC(=O)c3cccc(C)c3)cc2)C1 (stereo not drawn)	3%	-1%	-21	18µM*	?	2%
COc1ccc(CCN(C)CCc2ccc(OC)c(OC)c2)cc1OC	3%	-17%	0	-19%	?	5%[56.1 µM]
CCS(=O)(=O)NCCc1csc2nc(-c3ccc(C)cc3)nn12	-8%	-3%	/	?	16µM*	5%
Cn1c(SCC(=O)N/N=C/C=C/c2ccco2)nc2ccccc21	?	-10%	0	18µM*	18µM*	?
Cc1ccc(NC(=O)CCc2c[nH]c3ccccc23)nc1	0%	-2%	31	2.6µM*	2.6µM*	7%
O=C(CSc1ccc2ccccc2c1)Nc1ncccn1	0%	-2%	15	?	-23%	-3%
O=C(NCCCn1ccnc1)c1sc2cc([N+](=O)[O-])ccc2c1Cl	-1%	-27%	59	16µM*	13µM*	/
CCOC(=O)N1CCN(C(=O)CSc2nnc3[nH]c(=O)c(C)c(C)n23)CC1	-3%	2%	2	-3%	0%	/
Cc1ccc(N=C(NOCc2ccc(Cl)cc2Cl)c2nonc2N)c(C)c1	16µM*	-45%	-6	?	-29%	1%

Screens as filed in PubChem.
